# Epigenetic reg = Quantitative High-Throughput Screen for Regulators of Epigenetic Control; murine LDR cells, GFP reporter derepression, 30 h; Potency, µM (series often up to 53.9 µM), usual class: activators; 280,000 tested, 0.2% active; AID 1865, 2009; also: nearly all actives have a fitted effect of over 60% in size
#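 Derepression of a silenced CMV-GFP reporter in murine LDR cells is scored by enumerating GFP-positive cells with a laser-scanning microplate cytometer after 30 hours of treatment at 37 C.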
# HTT ATP protect = qHTS Multiplex Assay to Identify Dual Action Probes in a Cell Model of Huntington: Cytoprotection (ATP). PC12 HTT-Q103 induced, cytoprotection, ATP luminescence, 40 h. Potency, µM (doses to about 56.4 µM), hits mostly activators. 230,000 tested, 0.14% active; also: nearly all actives have a fitted effect of over 45% in size
#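 PC12 cells stably carrying ecdysone-inducible Htt exon 1 (Q103)–GFP were induced with 100 nM tebufenozide (final) alongside library compounds in a dose series. Cytoprotection was scored as retained ATP by ATPlite luminescence.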
# LMNA splice mod = qHTS Assay for Modulators of Lamin A Splicing | AID 1487, 2009 | HeLa LMNA splicing GFP/RFP minigene ratio, 48 h | Potency, µM (doses to about 46.1 µM), usual class: inhibitors | 200,000 tested, 0.01% active; active = well fitted inhibition curve with a large enough effect in the signal ratio, with a control signal flat, not every such curve was filed as active; inconclusive = small, poorly fitted or top-dose-only effect, or effect the other way, or a change in a side signal; the % refers to the signal ratio
#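 Read-out is the ratio of GFP to DsRed2 object intensity, acquired by 488 nm laser-scanning cytometry on HeLa lamin A-EGFP minigene reporter cells. Compound incubation 48 hrs at 37 °C in Opti-MEM with 2% FBS; DMSO 0.5% final.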
# HTT aggregate = qHTS Multiplex Assay to Identify Dual Action Probes in a Cell Model of Huntington: Aggregate Formation (GFP) | PC12 HttQ103-GFP aggregates, Acumen cytometry, 40 h | Potency, µM (top dose mostly 46.1 µM), most hits filed as inhibitors | 220,000 tested, 1.1% active | AID 1688, 2009; also: nearly all actives have a fitted effect of over 60% in size
#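 Inducible Q103 Huntingtin exon 1–GFP PC12 line, 1500 cells/well in phenol red free DMEM with 5% equine and 5% calf serum. Tebufenozide 100 nM induced expression; compounds titrated; aggregates quantified by cytometry.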
# NPSR antag = qHTS Assay for Antagonists of the Neuropeptide S Receptor: cAMP Signal Transduction; Q6W5P4; CHO-NPSR cells, cAMP TR-FRET, antagonist mode; Potency, µM (highest dose often 38.3 µM), actives largely listed as inhibitors; 220,000 tested, 1% active; AID 1461, 2008; also: nearly all actives have a fitted effect of over 50% in size
# Target sequence (Q6W5P4 whole entry, looked up): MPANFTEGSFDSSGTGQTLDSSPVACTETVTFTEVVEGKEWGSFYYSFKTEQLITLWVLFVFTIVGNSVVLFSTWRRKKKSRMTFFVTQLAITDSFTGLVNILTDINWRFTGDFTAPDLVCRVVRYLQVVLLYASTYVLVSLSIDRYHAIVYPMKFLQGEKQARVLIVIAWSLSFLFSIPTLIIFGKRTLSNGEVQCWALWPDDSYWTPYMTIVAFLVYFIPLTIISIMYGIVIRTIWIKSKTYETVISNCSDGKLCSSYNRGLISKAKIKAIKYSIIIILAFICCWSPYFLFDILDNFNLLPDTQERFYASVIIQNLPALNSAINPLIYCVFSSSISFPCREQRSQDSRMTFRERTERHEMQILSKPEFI
# A number is an active result; - = inactive; ? = inconclusive; . = no result shown; [ ] = another dose, or the depositor's remark. Rows were chosen to be rich in hits. Some 1.5% of all compounds tested hit in one or more screens of this group. Unless noted, calls follow the shape of the dose curve; as a rule, active = well fitted curve in the direction sought with a large enough effect; inconclusive = small, poorly fitted or top-dose-only effect, or another doubt; inactive = no such curve, though single readings can be large; an effect the other way counts as inactive or inconclusive.
SMILES,Epigenetic reg,HTT ATP protect,LMNA splice mod,HTT aggregate,NPSR antag
CCN(CC)CCCC(C)Nc1c2ccc(Cl)cc2nc2ccc(OC)cc12 (configuration not stated),3.2µM,-,?,.,10µM
c1coc(CNc2nc(-c3ccncc3)cs2)c1,-,-[10 µM],?,14µM,-
Cc1nc(N2CCCC2)c2c(C(=O)Nc3cccc(C)c3C)c(C)oc2n1,-,.,-,.,.
Cc1ccccc1OCCSc1nc(N(C)C)nc(N(C)C)n1,-,.,-,-,-
CC(=O)[C@]1(O)Cc2c(O)c3c(c(O)c2[C@@H](O[C@H]2C[C@H](N)[C@H](O)[C@H](C)O2)C1)C(=O)c1ccccc1C3=O,?,-,?,0.63µM,-
COc1cc(OC)c(NC(=O)C2=C(C)C(=O)OC23CCCCCC3)cc1Cl,-,.,-,.,.
Cc1ccc(NS(=O)(=O)c2ccc(C(=O)N3CCN(c4ccccn4)CC3)cc2)cc1,-,-,?,11µM,-
CCOC(=O)c1ccc(-c2ccc(/C=C(\C#N)C(=O)Nc3c(C)cccc3Cl)o2)cc1,11µM,.,.,.,.
COC(=O)C1=CO[C@@H](C)[C@H]2CN3CCc4c([nH]c5ccccc45)[C@@H]3C[C@H]12,-,-,?,.,.
CCN(Cc1ccccc1)C(=O)CCS(=O)(=O)c1cc(Br)cc2c1N(C(=O)C1CC1)CC2,-,.,.,.,.
COC(=O)C1=C(C(=O)OC)[C@@H]2Nc3ccccc3[C@@]23C[C@@H](C(=O)OC)N(S(=O)(=O)c2ccc(Br)cc2)C3=N1,.,-[10 µM],-[9.22 µM],.,.
CCOC(=O)c1c(/N=C/N(C)C)sc(/C=N/Nc2ccccc2)c1-c1ccccc1Cl,-,-[10 µM],?,?,-
Cc1ccc(S(=O)(=O)NCc2ccc(C(=O)N3CCN(c4ccccn4)CC3)cc2)cc1,-,-,?,-,-
CC(C)(C)c1ccc(-c2cn(-c3ccc(Br)cc3)c3[n+]2CCCS3)cc1,-,-[10 µM],.,1.26µM,10µM
CNc1nc(SCc2ccccc2Cl)nc2c1CCCC2,-,-[10 µM],?,10µM,-
CCC(=O)NC1=C(Cl)C(=O)C(NC(=O)CC)=C(Cl)C1=O,-,-[10 µM],?,-[9.22 µM],?
COc1cccc(/C=N/NC(=O)c2cc(-c3cccn3C)n[nH]2)c1O,-,-[10 µM],?,1.8µM,-
CCOC(=O)c1ccc(NC(=O)N2CCN(c3ccccn3)CC2)cc1,-,-,-,0.56µM,-
O=C(O)c1ccc(N2C(=O)/C(=C/c3ccc(-c4ccc([N+](=O)[O-])cc4)o3)C=C2c2ccccc2)cc1,-,.,.,-,10µM
CCOC(=O)C1=NO[C@@]2(C=C(Br)C3(OCCCO3)[C@H]3O[C@H]32)C1,-[10.1 µM],-[10 µM],.,.,.
O=C1c2ccccc2-c2ccc(N=[N+]([O-])c3ccc4c(c3)C(=O)c3ccccc3-4)cc21,.,-[10 µM],.,.,.
CC1CCN(CC(=O)NCc2ccccc2)CC1,-,-[0.074 µM],-,2.5µM,-
CCCc1nc2ccccc2c(=O)n1/N=C/c1ccccc1O,-,-[0.074 µM],?,10µM,-
Cc1ccc2oc3c(c(=O)c2c1)C(c1ccccc1F)N(c1ccccn1)C3=O (configuration not stated),-,.,.,.,.
O=C(O)/C=C\C(=O)Nc1ncn[nH]1,.,-[10 µM],.,.,.
SMILES,Epigenetic reg,HTT ATP protect,LMNA splice mod,HTT aggregate,NPSR antag
COc1ccc(C2C(=O)N(C3CCCCCC3)CC(=O)N2CCc2ccc(OC)c(OC)c2)cc1 (configuration not stated),-,.,-,.,.
CCN(C(=O)C1CCN(S(=O)(=O)c2ccc3c(c2)CCCN3C(=O)C2CCC2)CC1)c1cccc(C)c1,-,.,?,.,.
COc1ccc(-n2cc(C(=O)c3ccccc3O)cn2)cc1,-,-,.,-,-
COc1ccc(Nc2nc3ccccc3nc2NS(=O)(=O)c2cccs2)cc1,-,-,-[0.0737 µM],22µM,-
Cc1cc(C)nc(NN=C(c2ccccc2)c2ccccc2)n1,-,-[10 µM],?,18µM,-
CC(=O)Nc1cccc(Oc2cnc3ccccc3n2)c1,-,-,-,-,-

# Compound activity (PubChem BioAssay)
